# Source: PubChem BioAssay (EPA / NIEHS)
# Inconclusive results are not listed. Activity calls are given as the source filed them. The calls were made as follows, unless noted: active = hit-call score of the fitted dose curve at least 0.9, where 1 is the maximum; inconclusive = response in the unintended direction; inactive = score below 0.9.
# Tests used:
# [1] = TOX21_p53_BLA_p2_viability: Viability Assessment in the Tox21 HCT-116 p53 Agonism Beta-lactamase Assay, Phase 2 (AID 2283591);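 also: actives lower the ATP signal meaning cytotoxicity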
# In short: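 Cytotoxicity readout: CellTiter-Glo ATP luminescence, 30 min at room temperature, after the beta-lactamase read. Cells were HCT116 exposed 16 h at 37C to compounds pin-transferred at 217-fold dilution from DMSO stocks.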
# [2] = TOX21_p53_BLA_p3_viability: Viability Assessment in the Tox21 HCT-116 p53 Agonism Beta-lactamase Assay, Phase 3 (AID 2283593);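 also: cells exposed to compound for 16 h before reading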
# In short: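 Cellular ATP was quantified by CellTiter-Glo luminescence, read after 30 min at room temperature. Beforehand, HCT116 cells (4000/well) received compound 5 h post-seeding, 217-fold diluted from DMSO, then incubated 16 h at 37C.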
# [3] = biological target: Cellular tumor antigen p53 (Homo sapiens) (UniProt P04637); assay: TOX21_p53_BLA_p3_ratio: Tox21 HCT-116 p53 Agonism Beta-lactamase Assay, Ratio, Phase 3 (AID 2283596)
# Sequence of Cellular tumor antigen p53 (Homo sapiens) (P04637 whole entry, looked up): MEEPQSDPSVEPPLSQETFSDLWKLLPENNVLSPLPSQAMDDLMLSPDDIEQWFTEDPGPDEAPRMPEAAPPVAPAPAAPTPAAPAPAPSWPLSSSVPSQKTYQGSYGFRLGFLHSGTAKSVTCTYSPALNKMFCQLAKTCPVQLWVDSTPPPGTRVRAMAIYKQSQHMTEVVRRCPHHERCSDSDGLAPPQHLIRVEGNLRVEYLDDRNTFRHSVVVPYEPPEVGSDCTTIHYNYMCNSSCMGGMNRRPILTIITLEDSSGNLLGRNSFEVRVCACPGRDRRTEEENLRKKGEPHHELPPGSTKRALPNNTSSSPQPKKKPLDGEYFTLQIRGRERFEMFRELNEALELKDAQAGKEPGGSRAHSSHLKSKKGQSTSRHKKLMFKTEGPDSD
# In short: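 HCT116 p53-bla cells (4000/well) given compound in DMSO (217-fold dilution) after 5 h, incubated 16 h at 37C. CCF4-AM substrate 2 h at room temperature; 460/530 nm emission ratio, gain fitted against DMSO.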
# [4] = TOX21_p53_BLA_p4_viability: Viability Assessment in the Tox21 HCT-116 p53 Agonism Beta-lactamase Assay, Phase 4 (AID 2283597);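 also: hits lower the luminescence signal meaning cytotoxicity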
# In short: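 Compound exposure of HCT116 cells lasts 16 h at 37C, 5% CO2, with DMSO stocks diluted 217-fold. Cellular ATP is then quantified by CellTiter-Glo luminescence after 30 min at room temperature.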
# [5] = biological target: Cellular tumor antigen p53 (Homo sapiens) (UniProt P04637); assay: TOX21_p53_BLA_p5_ratio: Tox21 HCT-116 p53 Agonism Beta-lactamase Assay, Ratio, Phase 5 (AID 2283599)
# In short: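 Beta-lactamase reporter ratio (blue 460 nm over green 530 nm, 405 nm excitation) after 2 h CCF4-AM loading, in HCT-116 cells exposed 16 h at 37 C to compounds pinned at 217-fold dilution. Increases relative to DMSO baseline scored.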
# [6] = TOX21_p53_BLA_p5_viability: Viability Assessment in the Tox21 HCT-116 p53 Agonism Beta-lactamase Assay, Phase 5 (AID 2283600)
# In short: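 Counter-readout for cytotoxicity: ATP-dependent luminescence from CellTiter-Glo, read in the beta-lactamase wells after 30 min at RT, following a 16 h compound exposure at 37C.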
# [7] = biological target: Cellular tumor antigen p53 (Homo sapiens) (UniProt P04637); assay: TOX21_p53_BLA_p4_ratio: Tox21 HCT-116 p53 Agonism Beta-lactamase Assay, Ratio, Phase 4 (AID 2283601)
# In short: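 Signal is the blue/green (460nm/530nm) ratio of cleaved versus uncleaved CCF4-AM substrate, read after 2 h substrate loading. Cells were HCT116 carrying the p53-responsive beta-lactamase reporter, dosed 16 h at 37C, 5% CO2; CellTiter-Glo measured in parallel.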
# [8] = biological target: Cellular tumor antigen p53 (Homo sapiens) (UniProt P04637); assay: TOX21_p53_BLA_p2_ratio: Tox21 HCT-116 p53 Agonism Beta-lactamase Assay, Ratio, Phase 2 (AID 2283592)
# In short: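 An inducible beta-lactamase reporter in HCT116 cells signals p53 pathway activation. After 16 h chemical exposure at 37C, cells load CCF4-AM substrate for 2 h at room temperature; activity is the cleaved/uncleaved emission ratio relative to DMSO.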
# [9] = CCTE_Harrill_HTTr_Apoptosis_MCF7: CCTE's 6-hour Apoptosis Assessment for the High-Throughput Transcriptomics (HTTr) Platform, in MCF-7 cells cultured in DMEM + 10% fetal bovine serum, Harrill Lab (AID 2284011; active = hit-call score of the fitted dose curve at least 0.9, where 1 is the maximum; inactive = score below 0.9)
# In short: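 Cells are dosed with test chemicals at eight concentrations and imaged 6 hours later for caspase-3/7 activity using a green fluorogenic detection reagent. Activity is fitted in both directions against DMSO controls.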
# [10] = CCTE_Harrill_HTTr_CellCount_MCF7: CCTE's Cell Proliferation Assessment for the High-Throughput Transcriptomics (HTTr) Platform, Harrill Lab (AID 2284012);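 also: count of Hoechst-stained nuclei per well by high-content imaging in MCF-7 cells; cells exposed to compound for six hours; intended direction is loss of nuclei count meaning fewer cells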
# In short: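 Chemicals in eight-point dilution series are added to MCF-7 cells for six hours, nuclei are stained with Hoechst and imaged, and per-well nuclei counts are fitted in both directions relative to DMSO controls.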
compound,measurement,setting,value
BrCC(Br)C1CCC(Br)C(Br)C1 (centres undefined),outcome,[1],inactive
same,outcome,[2],inactive
same,outcome,[3],inactive
same,outcome,[4],inactive
same,outcome,[5],inactive
same,outcome,[6],inactive
same,outcome,[7],inactive
Nc1ccccc1C(=O)O,outcome,[1],inactive
same,outcome,[2],inactive
same,outcome,[3],inactive
same,outcome,[5],inactive
same,outcome,[6],inactive
same,outcome,[7],inactive
c1ccc2c(c1)Sc1ccccc1N2CC1CN2CCC1CC2 (centres undefined),outcome,[1],inactive
same,outcome,[2],inactive
same,outcome,[3],inactive
same,AC50,[4],29.1 µM (active)
same,outcome,[6],inactive
c1ccc(C2(N3CCCC3)CCCCC2)cc1,outcome,[1],inactive
same,AC50,[2],33.1 µM (active)
same,AC50,[3],43.9 µM (active)
same,outcome,[4],inactive
same,outcome,[5],inactive
same,outcome,[6],inactive
C[C@H]1CC[C@]2(NC1)O[C@H]1C[C@H]3[C@@H]4CC[C@H]5C[C@@H](O)CC[C@]5(C)[C@H]4CC[C@]3(C)[C@H]1[C@@H]2C,outcome,[1],inactive
same,outcome,[2],inactive
same,outcome,[3],inactive
same,outcome,[4],inactive
same,outcome,[5],inactive
same,outcome,[6],inactive
CCOC(=O)CBr,outcome,[1],inactive
same,outcome,[2],inactive
same,outcome,[3],inactive
same,outcome,[4],inactive
same,outcome,[6],inactive
same,outcome,[7],inactive
COc1ccc2c(c1OC)C(=O)O[C@@H]2[C@H]1c2cc3c(cc2CCN1C)OCO3,outcome,[1],inactive
same,outcome,[2],inactive
same,outcome,[3],inactive
same,outcome,[5],inactive
same,outcome,[6],inactive
same,outcome,[7],inactive
CC(Cl)Cl,outcome,[1],inactive
same,outcome,[8],inactive
same,outcome,[7],inactive
CSCCCN=C=S,outcome,[1],inactive
same,outcome,[2],inactive
same,AC50,[3],20.9 µM (active)
same,outcome,[6],inactive
C[C@@H]1O[C@@H](O[C@@H]2C=C3CC[C@@H]4[C@H](CC[C@]5(C)[C@@H](c6ccc(=O)oc6)CC[C@]45O)[C@@]3(C)CC2)[C@H](O)[C@H](O)[C@H]1O,AC50,[1],0.00927 µM (active)
same,AC50,[2],0.0134 µM (active)
same,outcome,[3],inactive
same,AC50,[4],0.0123 µM (active)
same,outcome,[5],inactive
same,AC50,[6],0.0108 µM (active)
same,outcome,[7],inactive
NNC(=O)c1ccccc1,outcome,[1],inactive
same,outcome,[2],inactive
same,outcome,[3],inactive
same,outcome,[5],inactive
same,outcome,[6],inactive
same,outcome,[7],inactive
Cc1nnc2n1-c1sc(CCC(=O)N3CCOCC3)cc1C(c1ccccc1Cl)=NC2,outcome,[1],inactive
same,outcome,[3],inactive
same,outcome,[4],inactive
same,outcome,[5],inactive
same,outcome,[6],inactive
C#CCOC(C(=O)OCCN(C)C)(c1ccccc1)c1ccccc1,outcome,[1],inactive
same,outcome,[2],inactive
same,outcome,[4],inactive
same,outcome,[6],inactive
same,outcome,[7],inactive
O=[N+]([O-])c1ccc(Cl)c(Cl)c1Cl,outcome,[1],inactive
same,outcome,[2],inactive
same,outcome,[5],inactive
same,outcome,[6],inactive
CCCCC(=O)Cl,outcome,[1],inactive
same,outcome,[3],inactive
same,outcome,[4],inactive
Oc1ccc2c3c1O[C@H]1[C@@H](O)CC[C@@]4(O)[C@@H](C2)N(CC2CCC2)CC[C@]314,outcome,[1],inactive
same,outcome,[3],inactive
same,outcome,[4],inactive
same,outcome,[6],inactive
same,outcome,[7],inactive
O=C(CCl)C(Cl)Cl,outcome,[1],inactive
same,outcome,[2],inactive
same,AC50,[4],6.25 µM (active)
same,AC50,[5],29 µM (active)
same,outcome,[6],inactive
same,AC50,[7],26.1 µM (active)
CC(Cl)(Cl)Cl,outcome,[1],inactive
same,outcome,[2],inactive
same,outcome,[5],inactive
CCCOC(=O)Cc1ccc(OCC(=O)N(CC)CC)c(OC)c1,outcome,[1],inactive
same,outcome,[2],inactive
same,outcome,[4],inactive
same,outcome,[7],inactive
COC(=O)c1ccc(CBr)cc1,outcome,[1],inactive
same,outcome,[2],inactive
same,outcome,[4],inactive
same,outcome,[6],inactive
same,outcome,[7],inactive
CN1CC[C@]23c4c5ccc(O)c4O[C@H]2[C@@H](O)CC[C@H]3[C@H]1C5,outcome,[1],inactive
same,outcome,[3],inactive
same,outcome,[4],inactive
same,outcome,[5],inactive
c1ccc(CN2CCNCC2)cc1,outcome,[1],inactive
same,outcome,[3],inactive
same,outcome,[5],inactive
C[C@H]1O[C@H](OC2[C@@H](O)[C@@H](O)C(O)[C@H](O)[C@H]2O)[C@@H](N)C[C@@H]1N=C(N)C(=O)O (some centres undefined),outcome,[1],inactive
same,outcome,[2],inactive
same,outcome,[5],inactive
CCC(=O)O[C@](Cc1ccccc1)(c1ccccc1)[C@H](C)CN(C)C,outcome,[1],inactive
same,outcome,[2],inactive
same,outcome,[4],inactive
same,outcome,[5],inactive
same,outcome,[7],inactive
O=C(Cl)C(Cl)(Cl)Cl,outcome,[1],inactive
same,outcome,[3],inactive
same,outcome,[4],inactive
same,outcome,[6],inactive
same,outcome,[7],inactive
CNCC(O)c1ccc(O)cc1 (centres undefined),outcome,[1],inactive
same,outcome,[2],inactive
same,outcome,[4],inactive
same,outcome,[5],inactive
same,outcome,[6],inactive
same,outcome,[7],inactive
COc1cc(C[C@H](C)N)c(OC)cc1Br,outcome,[1],inactive
same,outcome,[2],inactive
same,outcome,[5],inactive
same,outcome,[7],inactive
CCCN(CCC)C(=O)Cc1c(-c2ccc(Cl)cc2)nc2ccc(Cl)cn12,outcome,[1],inactive
same,outcome,[2],inactive
same,outcome,[4],inactive
same,outcome,[6],inactive
same,outcome,[7],inactive
CCC1(CC)C(=O)C=CNC1=O,outcome,[1],inactive
same,outcome,[3],inactive
same,outcome,[4],inactive
same,outcome,[5],inactive
same,outcome,[6],inactive
same,outcome,[7],inactive
Cl,outcome,[1],inactive
same,outcome,[2],inactive
same,outcome,[4],inactive
same,outcome,[6],inactive
same,outcome,[9],inactive
same,outcome,[10],inactive
Cc1cc(C)cc(C(=O)OC2C[C@H]3CC[C@@H](C2)N3C)c1 (some centres undefined),outcome,[1],inactive
same,outcome,[2],inactive
same,outcome,[4],inactive
same,outcome,[6],inactive
same,outcome,[7],inactive
CCCCCCCC(=O)Cl,outcome,[1],inactive
same,outcome,[2],inactive
same,outcome,[5],inactive
same,outcome,[6],inactive
same,outcome,[7],inactive
